Screening results (PubChem)
The sample as a whole holds a higher share of hits than the screen did.
PKM2 inh: PKM2 (human) enzyme inhibition; purified PKM2, ATP generation, Kinase-Glo luminescence; Potency, µM (doses to about 57.5 µM), inactives show top-dose activity change, negative = inhibition, most hits filed as inhibitors; 260,000 compounds, 0.058% hits; P14618; note: potency is the fitted concentration of half-maximal effect; nearly all actives have a fitted effect of over 60% in size
Target sequence (P14618 whole entry, looked up): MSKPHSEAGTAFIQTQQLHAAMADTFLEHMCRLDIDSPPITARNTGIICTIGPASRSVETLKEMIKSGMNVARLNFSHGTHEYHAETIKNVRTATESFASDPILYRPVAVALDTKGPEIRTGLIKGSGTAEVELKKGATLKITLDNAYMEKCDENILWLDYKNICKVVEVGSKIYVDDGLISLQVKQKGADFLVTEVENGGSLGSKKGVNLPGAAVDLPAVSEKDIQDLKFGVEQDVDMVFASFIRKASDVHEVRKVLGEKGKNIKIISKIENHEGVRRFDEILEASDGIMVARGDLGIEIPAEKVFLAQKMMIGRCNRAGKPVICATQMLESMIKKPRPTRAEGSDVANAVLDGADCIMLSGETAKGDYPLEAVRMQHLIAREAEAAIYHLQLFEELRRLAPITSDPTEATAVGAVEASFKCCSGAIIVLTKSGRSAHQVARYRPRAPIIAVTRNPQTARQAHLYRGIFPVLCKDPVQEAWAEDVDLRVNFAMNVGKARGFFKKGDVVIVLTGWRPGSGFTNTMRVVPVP
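Coupled luciferase luminescence (Kinase-Glo) detects ATP generated from 0.1 mM ADP and 0.5 mM PEP in imidazole buffer pH 7.2 with KCl, MgCl2; 1 h at room temperature. Enzyme at intermediate activity; normalized to uninhibited and no-enzyme controls.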
PKM2 inh CRC: dose-dependently blocks human pyruvate kinase M2 activity; shares compounds with PKM2 inh; purified hPK-M2, Kinase-Glo ATP luminescence, 1 h; Potency, µM (top dose mostly 57.5 µM), for the others: at the top dose activity change, negative = inhibition, most hits filed as inhibitors; 55 compounds, 50% hits
PKM2 FLuc cs: blocks firefly luciferase, flagging PKM2 inhibitor artifacts | shares compounds with PKM2 inh | Kinase-Glo firefly luciferase, luminescence, 8 min | Potency, µM (doses to about 57.5 µM), for inactives: at the highest dose activity, negative = inhibition, hits mostly inhibitors | 55 compounds, 30% hits | AID 2265
PKM2 LDH couple: PKM2 (human) inhibition, NADH coupled readout; shares compounds with PKM2 inh; purified hPK-M2, LDH-coupled NADH fluorescence kinetic; Potency, µM (series often up to 57.5 µM), for inactives: top-dose activity change, negative = inhibition, hits mostly inhibitors; 55 tested, under 10 active; AID 2267
An asterisk follows results filed as active; ? = inconclusive; . = no result given. Calls come from the whole dose curve; as a rule, active = well fitted curve in the direction sought with a large enough effect; inconclusive = small, poorly fitted or top-dose-only effect, or another doubt; inactive = no such curve, though single readings can be large; an effect the other way counts as inactive or inconclusive.

SMILES	PKM2 inh	others
Cn1ncc(Cl)c1C(=O)N1CCC(Cc2ccccc2)CC1	60.2%
Cc1ccc2nc(-c3cccs3)c(Nc3ccccc3)n2c1	.	PKM2 inh CRC=2.8%;PKM2 FLuc cs=-4.2%;PKM2 LDH couple=-6.9%
Cc1ccc2nc(-c3ccc(C)o3)c(Nc3ccc(Cl)cc3)n2c1	.	PKM2 inh CRC=20.7%;PKM2 FLuc cs=-1.4%;PKM2 LDH couple=?
CCS(=O)(=O)Nc1ccc(C2=NN(S(C)(=O)=O)C(c3cccs3)C2)cc1 (configuration not stated)	39.9%
CCOc1ccc(NC(=O)Nc2ccccc2C(N)=O)cc1	3.98µM*	PKM2 inh CRC=9.19µM*;PKM2 FLuc cs=6.51µM*;PKM2 LDH couple=-1.5%
O=C(Nc1nc2ccccc2n1CCOc1ccccc1)c1ccco1	-5.8%
Cc1ccccc1Nc1c(-c2ccc(Cl)s2)nc2ccccn12	.	PKM2 inh CRC=4.9%;PKM2 FLuc cs=0.2%;PKM2 LDH couple=?
C(=C\c1nc2ccccc2[nH]1)/c1ccccc1	14.1µM*
CC(NC(=O)Cc1cccs1)c1ccccc1 (configuration not stated)	122.2%
COC(=O)c1ccc(COc2ccccc2/C=C/C(=O)c2ccc(OCC(=O)O)cc2)cc1	36.3%
O=C(COC(=O)C1=Cc2ccccc2OC1)NC1CCCC1	0.2%
O=[N+]([O-])c1cccc(COc2ncnc3cc([N+](=O)[O-])ccc23)c1	57.8%
COC(=O)C(CC(=O)c1ccc(Br)cc1)n1ccnc1 (configuration not stated)	51.2%
NC(=O)/C=C\C(=O)Nc1cccc(C(F)(F)F)c1	35.8%
CN(C)CCCC1(O)c2ccccc2C=Cc2ccccc21	-11.1%
CCC(CC)c1nnc(NC(=O)c2cccnc2SC)s1	34.2%
C=CCn1c(COc2ccccc2OC)nc2ccccc21	57.6%
Cc1oc(=O)c(NC(=O)c2cccc(Cl)c2)cc1C(=O)c1ccccc1	83.4%
CC1(C)NC(=O)N(CC(=O)Nc2cc(S(=O)(=O)N3CCOCC3)ccc2N2CCOCC2)C1=O	36.6%
Cc1ccc(-n2[nH]c(C)c(/C=N/c3ccccn3)c2=O)cc1	11.2µM*	PKM2 inh CRC=?;PKM2 FLuc cs=?;PKM2 LDH couple=-10.8%
C=C1C(=O)C=C2CN(C(=O)c3ccccc3)[C@@](Cc3ccc(OC)cc3)(C(=O)OC)[C@@H]12	42.1%
CN1CCc2nc(SCC(=O)Nc3ccc(F)cc3)c(C#N)cc2C1	57.3%
Cc1ccc(N=Cc2c(C)[nH]n(-c3nc4ccccc4[nH]3)c2=O)cc1	10µM*
c1ccc2c(SCc3cn4ccccc4n3)nncc2c1	81.4%
N#CCC(=O)Nc1ccc(C(=O)Nc2cccc(S(N)(=O)=O)c2)cc1	36.8%
SMILES	PKM2 inh	others
Cc1ccc(CNC(=O)Cn2c(=O)oc3ccccc32)o1	38.0%
COC(=O)c1ccc(S(=O)(=O)c2ccccc2)c(N)c1	43.8%
O=[N+]([O-])c1cc2c(c(CSc3nnnn3-c3ccc(O)cc3)c1)OCOC2	37.3%
CCc1nnc(NC(=O)CSc2nnc(-c3ccc(NS(=O)(=O)c4ccccc4)cc3)o2)s1	82.5%
CCOC(=O)C(NC=O)(NC(C)(C)C)C(=O)OCC	8.4%
COc1ccc(-c2cn3ccccc3n2)cc1OC	8.91µM*	PKM2 inh CRC=?;PKM2 FLuc cs=?;PKM2 LDH couple=?
Cc1ccccc1-n1nnnc1SCc1cc(=O)n2ccsc2n1	112.5%
Cc1ccc(C)c2[nH]c(=O)c(CN(CCN3CCCC3)C(=O)Nc3cccc(Cl)c3)cc12	62.1%
Cc1noc(/C=C/c2ccco2)c1S(=O)(=O)N1CCC(C(=O)N2CCc3ccccc3C2)CC1	89.3%
CCc1cccc(C)c1N=Cc1c(O)c2ccccc2oc1=O	58.3%
COc1ccc(C(=O)Nc2cccc(OC)c2)cc1	?	PKM2 inh CRC=?;PKM2 FLuc cs=?;PKM2 LDH couple=-9.6%
COc1cccc(NC(=O)CSc2nnc(C)s2)c1	41.6%
Cc1ccc2nc(-c3ccco3)c(Nc3ccccc3)n2c1	.	PKM2 inh CRC=-0.5%;PKM2 FLuc cs=-0.6%;PKM2 LDH couple=?
CC(=O)Nc1ccc(SCC(=O)N2CCN(S(=O)(=O)c3ccccc3)CC2)cc1	31.0%
COc1cccc(OCCn2cc(C(C)=O)c3ccccc32)c1	36.7%
CCc1nn(C(C)C(=O)NC(C)CCc2ccco2)c(=O)c2cc3occc3n12 (configuration not stated)	45.9%
Cc1cccc(C)c1NC(=S)N/N=C/c1ccccc1C(=O)O	-4.4%
Cc1cc2nnc(SCC(=O)Nc3ccc(Cl)cc3)n2c(N)n1	34.9%
Cc1ccc(C(=O)/C=C/C(=O)c2ccc(C)cc2)cc1	54.3%
COc1ccc(-c2nc3cccc(C)n3c2Nc2ccc(C)cc2)cc1	.	PKM2 inh CRC=5.7%;PKM2 FLuc cs=-3.2%;PKM2 LDH couple=?
CN(C)S(=O)(=O)c1cccc(NC(=O)CSc2cccc3cccnc23)c1	43.6%
Cc1ccc(CCC(=O)Nc2nccs2)o1	89.6%
S=C(NCCc1ccccc1)Nc1cnc2ccccc2c1	39.9%
O=C(NCCc1ccccc1)c1c(O)c2ccccc2[nH]c1=O	35.6%
Cn1c(N=Nc2ccccc2)nc2ccccc21	5.62µM*	PKM2 inh CRC=13µM*;PKM2 FLuc cs=5.17µM*;PKM2 LDH couple=29.6%
SMILES	PKM2 inh	others
O=C(N/N=C/c1ccncc1)c1cc([N+](=O)[O-])cc([N+](=O)[O-])c1O	31.3%
Cc1ccccc1Nc1c(-c2ccccc2)nc2cccc(C)n12	.	PKM2 inh CRC=4.3%;PKM2 FLuc cs=-2.2%;PKM2 LDH couple=?
Cc1cc(OCC(=O)NC(Cc2ccc(Cl)cc2)C(=O)O)c2c(C)c(C)c(=O)oc2c1 (configuration not stated)	42.9%
Cc1ccccc1-c1nc(-c2ccccn2)no1	8.91µM*	PKM2 inh CRC=11.6µM*;PKM2 FLuc cs=5.17µM*;PKM2 LDH couple=-3.0%
CCOc1ccc(C(=O)CN2CCN(S(=O)(=O)c3ccc(OC)cc3)CC2)cc1	30.5%
COc1cc(OC)c(NC(=O)CCc2nc(-c3cccs3)no2)cc1Cl	42.3%
O=C(Nc1ccc2nc(-c3ccco3)c(-c3ccco3)nc2c1)N1CCN(c2ccccn2)CC1	10.0%
Cc1nnc(NC(=O)c2csc3c2CCC(C)C3)s1 (configuration not stated)	41.4%
Cc1ccc(NC(=O)COC(=O)CNC(=O)c2ccc3ccccc3c2)c([N+](=O)[O-])c1	32.7%
Cc1ccc2nc(-c3ccc(C)o3)c(Nc3ccccc3)n2c1	.	PKM2 inh CRC=6.8%;PKM2 FLuc cs=0.9%;PKM2 LDH couple=?
Cc1ccc(CNC(=O)Cn2ccc3cc(S(=O)(=O)N4CCCC4)ccc32)o1	74.8%
O=S(=O)(NCCSc1ccccn1)c1ccc(Br)cc1	95.5%
Cc1ccn2c(NCc3ccco3)c(-c3ccccc3)nc2c1	.	PKM2 inh CRC=-10.1%;PKM2 FLuc cs=1.0%;PKM2 LDH couple=?
Cc1ccc(CNC(=O)C2(CC(C)C)C=CCN2C(=O)c2ccccc2)o1 (configuration not stated)	43.9%
Cc1cc(NC(=O)c2ccccc2)ncc1NC(=O)c1ccco1	?	PKM2 inh CRC=16.3µM*;PKM2 FLuc cs=?;PKM2 LDH couple=-13.0%
